# Source: PubChem
# DT40 TDP1 no CPT: qHTS for Inhibitors of human tyrosyl-DNA phosphodiesterase 1 (TDP1): qHTS in cells in absence of CPT | DT40 Tdp1-/- hTDP1 cells, no CPT, ATP luminescence, 48 h | Potency, µM (doses to about 46.2 µM), actives largely listed as inhibitors | 420,000 compounds, 15% hits; also: nearly all actives have a fitted effect of over 55% in size
#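 Luminescent ATP content (CellTiter-Glo) served as the growth readout. Knockout chicken DT40 cells expressing human TDP1 were exposed to compounds without camptothecin for a minimum 48 hr at 37 °C.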
# HT1080NT lethal: kills 2HG-producing HT-1080-NT fibrosarcoma cells. HT-1080-NT fibrosarcoma viability, CellTiter-Glo ATP luminescence, 48 h. Potency, µM (series often up to 46.1 µM), most hits filed as cytotoxic. 360,000 compounds, 1.6% hits;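 also: NT is the 2HG producing partner of a matched IDH1 knockdown line; nearly all actives have a fitted effect of over 55% in size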
#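 Fibrosarcoma NT cells, 750 per well in 5% FBS RPMI, were exposed to compound for 48 hours. Viability: CellTiter-Glo luminescence.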
# KB-V1 MDR tox: KB-V1 MDR subline cytotoxicity. 400,000 compounds, 3.4% hits. AID 1347076. KB-V1 MDR cells viability, CellTiter-Glo, 72 h. Potency, µM (highest dose often 46.1 µM), hits mostly cytotoxic; also: nearly all actives have a fitted effect of over 60% in size
#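 In this primary screen, KB-V1 cells overexpressing P-gp are incubated with library compounds (lowest to highest concentration) for 72 h at 37 degrees C before a luminescent ATP viability read.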
# KB-3-1 cytotox: kills parental KB-3-1 adenocarcinoma cells; KB-3-1 viability, CellTiter-Glo ATP luminescence, 72 h; AID 1347075; 400,000 compounds, 1.4% hits; Potency, µM (series often up to 46.1 µM), most hits filed as cytotoxic; also: nearly all actives have a fitted effect of over 60% in size
#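 Using CellTiter-Glo luminescence, growth of non-resistant KB-3-1 adenocarcinoma cells is assessed 72 h after pin-tool compound addition at 37 °C. Normalized responses across the concentration series yield fitted curves.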
# TDP1 cell CPT: growth inhibition of DT40 Tdp1-/-;hTDP1 cells with camptothecin (screen for TDP1 inhibitors); chicken DT40 Tdp1-/-;hTDP1 cells + 20 nM CPT, ATP luminescence, 48 h; Potency, µM (highest dose often 46.2 µM), actives largely listed as inhibitors; 420,000 compounds, 12% hits; AID 686979; also: nearly all actives have a fitted effect of over 55% in size
#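 Cell growth measured by CellTiter-Glo luminescence after a minimum 48 h, 37 C compound exposure with 20 nM CPT in Tdp1-knockout DT40 cells stably expressing hTDP1, seeded 400/well; qHTS titration format.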
# HT1080 IDH1KD tx: toxicity to HT-1080 IDH1 knockdown cells (counter line); HT-1080 IDH1 knockdown viability, ATP luminescence, 48 h; Potency, µM (series often up to 46.1 µM), most hits filed as cytotoxic; 360,000 compounds, 2% hits
#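 Assay cells: HT-1080 with IDH1 knockdown, 750 per well, RPMI/5% FBS. Exposure: 48 h at 37 °C following 2 h pre-incubation. Read: CellTiter-Glo luminescence; fitted concentration-response, curve class assigned.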
# Hits are given with their value; - = inactive; ? = inconclusive; . = no result shown. A selection: hits, their analogues and other compounds. The true share with any hit is near 19%. Calls follow the shape of the dose curve; as a rule, active = well fitted curve in the direction sought with a large enough effect; inconclusive = small, poorly fitted or top-dose-only effect, or another doubt; inactive = no such curve, though single readings can be large; an effect the other way counts as inactive or inconclusive.
SMILES,DT40 TDP1 no CPT,HT1080NT lethal,KB-V1 MDR tox,KB-3-1 cytotox,TDP1 cell CPT,HT1080 IDH1KD tx
COc1cccc(NC(=O)Cn2nc(-c3ccncc3)ccc2=O)c1,-,.,-,-,-,.
CSCc1cc(C(=O)NCCN2CCOCC2)c(N)s1,-,-,-,-,-,-
C[C@H](CO)N1C[C@H](C)[C@@H](CN(C)C(=O)c2cccnc2)Oc2ncc(Br)cc2C1=O,-,-,-,-,-,-
CCC(CC)c1nn2c(=O)cc(COc3ccc(NC(=O)c4ccccc4C)cc3)nc2s1,2.31µM,.,-,-,?,.
CN(C(=O)CSc1nnc(-c2cccs2)n1C1CC1)C1CCS(=O)(=O)C1 (centres undefined),-,-,-,-,-,-
Cc1cc2c3c(c1C)C1(C(=O)N3C(C)(C)CC2C)C(C#N)=C(N)Oc2n[nH]c(C)c21 (centres undefined),23.1µM,?,-,?,?,?
O=C(Nc1ccc(N2CCCC2)cc1)c1cccc(-c2cc3ccccc3oc2=O)c1,23.1µM,-,-,-,16.4µM,-
Cc1ccc(N2C(=O)C3C4C=CC(CNC(=S)N5CCN(c6ccccn6)CC5)(O4)C3C2=O)cc1 (centres undefined),18.4µM,-,-,-,23.1µM,-
O=C(Cc1ccc(-c2ccccc2)cc1)NCc1cccnc1,6.51µM,?,?,14.6µM,2.91µM,8.2µM
CC(=O)/C(=N\Nc1ccc(Cl)cc1)Sc1nnc(-c2ccccc2)n1-c1ccccc1,?,?,?,-,?,-
COc1ccc(C(=O)c2ccc3oc(-c4ccc(OC)cc4)c(-c4ccc(O)cc4)c3c2)cc1,9.2µM,-,?,18.4µM,?,-
CCN(CC)C(=O)Cn1c(SCCOc2ccc(Cl)cc2)nc2ccccc21,20.6µM,.,-,-,?,.
O=C(c1cc[n+]([O-])cc1)N1CCc2c([nH]c3ccccc23)C1c1ccccc1Cl (centres undefined),-,-,-,-,-,?
COc1ccc(C[C@H]2c3cc(O)c(OC)cc3CC[N+]2(C)[O-])cc1O (some centres undefined),21µM,-,-,-,?,-
COc1cc(OC)cc(C(=O)NC(=S)Nc2cccnc2)c1,?,-,-,-,-,-
Clc1ccc(CSc2nc3ccncc3[nH]2)cc1,?,-,-,?,?,?
CN1CCN2c3ccccc3CC3(C(=O)OC(C)(C)OC3=O)C2C1 (centres undefined),-,.,-,-,-,.
CCN1CCN(Cc2ccc(NC(=O)c3ccc(C)c(NC(=O)c4nccnc4N)c3)cc2C(F)(F)F)CC1,20.6µM,?,-,-,?,?
COc1cccc(-c2cnc(C(O)c3ccc(C)c(F)c3)[nH]2)c1 (centres undefined),-,-,-,-,-,-
CC(C)Cn1c(N)c(C(=O)COC(=O)c2cc(F)cc(F)c2)c(=O)n(C)c1=O,?,-,-,-,-,-
CCO[C@H]1OC(C(=O)N2CCCCCCC2)=C[C@@H](c2coc3ccccc3c2=O)[C@@H]1CCCO,?,-,-,-,?,-
CC(C)c1c(C(=O)NCCN2CCOCC2)cnn1-c1nccc(-c2ccco2)n1,-,.,.,.,-,.
CCc1nnc(NC(=O)C2CCCN(c3nc4ccccc4s3)C2)s1 (centres undefined),-,-,14.6µM,-,-,-
O=C(Nc1nc2c(s1)CCCC2)c1ccc(S(=O)(=O)N2CCCc3ccccc32)cc1,?,-,2.6µM,5.8µM,?,-
COc1ccc(CC(=O)OCCc2cc3cc(OC)c(OC)cc3c(=O)o2)cc1,-,-,-,-,-,-
SMILES,DT40 TDP1 no CPT,HT1080NT lethal,KB-V1 MDR tox,KB-3-1 cytotox,TDP1 cell CPT,HT1080 IDH1KD tx
Cc1ccc2cc(/C=C/C(=O)c3ccco3)c(Cl)nc2c1,20.6µM,?,?,-,10.3µM,11.6µM
O=C(Cn1c(=O)c2cccn2c2cccnc21)NCc1ccccc1F,-,.,.,.,-,.
COC(=O)[C@]1(Cc2ccccc2)N[C@H](CN(C)C(=O)COc2ccccc2)[C@@H]2C(=O)N(Cc3ccccc3)C(=O)[C@@H]21,?,-,-,-,21µM,-
Cc1cc(C)cc(C(=O)Nc2ccc(-c3nc4ncccc4o3)cc2)c1,?,.,-,-,21µM,.
O=C1CC(c2nc3ccccc3n2CCC2CCCCC2)CN1c1ccccc1Cl (centres undefined),?,.,?,-,-,.
Cc1cc(C(=O)NNC(=O)/C=C/c2ccco2)c(C)o1,-,-,-,-,-,-
CCOc1ccc(CN(C(=O)c2cc(=O)c3cc(Cl)ccc3o2)C2CCS(=O)(=O)C2)cc1 (centres undefined),?,.,-,-,-,.
CC1(C)CC(=O)C(C(=O)/C=C/c2ccco2)C(=O)C1,20.6µM,-,-,-,14.6µM,-
O=C(COCc1cc(-c2cccs2)on1)NCc1ccccc1Cl,-,.,-,-,-,.
C[C@@H]1CN([C@H](C)CO)C(=O)CCCn2cc(nn2)CO[C@H]1CN(C)C(=O)Nc1ccc2c(c1)OCCO2,-,-,-,?,-,-
Cn1nc(-c2ccc(F)cc2)nc2c(=O)n(C)c(=O)nc1-2,0.631µM,.,5.17µM,2.91µM,0.447µM,.
Cc1cccc(C(=O)NCC(=O)N2CCN(c3ccccn3)CC2)c1,-,-,20.6µM,-,-,-
CN(C(=O)c1cccc(NC(=O)Cc2ccc([N+](=O)[O-])cc2)c1)C1CCCC1,25.9µM,-,-,?,23.1µM,-
CCN(CC)S(=O)(=O)c1ccc2nc(CCl)[nH]c2c1,?,-,-,-,26µM,-
COc1ccc(C(=O)Nc2ccc(NC(C)=O)cc2)cc1S(=O)(=O)N(C)Cc1ccccc1,?,-,-,-,-,-
COc1ccc2c(c1)C(=O)N(c1ccc(C)cc1C)C(=O)C2,21µM,-,-,-,13µM,-
O=C(c1ccc(S(=O)(=O)Cc2cc(F)ccc2F)c([N+](=O)[O-])c1)N1CCOCC1,7.31µM,?,-,-,6.51µM,?
CC(=O)Nc1cccc(-c2ccnc3c2CC(C(=O)Nc2cccc(OC(F)(F)F)c2)O3)c1 (centres undefined),18.4µM,?,-,-,?,?
COc1ccc(NC(=O)C[C@H]2C(=O)N(C3CCCCC3)C[C@@H]2C)cc1,-,-,?,-,-,-
O=C(Nc1ccc(Br)cc1F)c1cc(S(=O)(=O)NC2CCCC2)ccc1F,16.4µM,.,.,.,20.6µM,.
COc1cc(C(=O)O)nc(OC)n1,-,-,-,-,-,-
